Test results as given in paper PMC7862700, “An all-to-all approach to the identification of sequence-specific readers for epigenetic DNA modifications on cytosine”.

Tests used:
Experiment in all cases: DAPPL (digital affinity profiling via proximity ligation, sequencing); 10 mM Tris-HCl pH 7.5, 50 mM NaCl, 1 mM DTT, 4% glycerol, room temperature, 30 min; GST-TFs on glutathione beads, 16-mer random dsDNA library, 0.1% formaldehyde crosslink after washing; high values mean tight binding
Details in all cases: protein: recombinant; tags: N-terminal GST; dsDNA, one strand shown
[1] = biological target: T1, ERF (Homo sapiens, UniProt P50548 1-548)
T1 sequence: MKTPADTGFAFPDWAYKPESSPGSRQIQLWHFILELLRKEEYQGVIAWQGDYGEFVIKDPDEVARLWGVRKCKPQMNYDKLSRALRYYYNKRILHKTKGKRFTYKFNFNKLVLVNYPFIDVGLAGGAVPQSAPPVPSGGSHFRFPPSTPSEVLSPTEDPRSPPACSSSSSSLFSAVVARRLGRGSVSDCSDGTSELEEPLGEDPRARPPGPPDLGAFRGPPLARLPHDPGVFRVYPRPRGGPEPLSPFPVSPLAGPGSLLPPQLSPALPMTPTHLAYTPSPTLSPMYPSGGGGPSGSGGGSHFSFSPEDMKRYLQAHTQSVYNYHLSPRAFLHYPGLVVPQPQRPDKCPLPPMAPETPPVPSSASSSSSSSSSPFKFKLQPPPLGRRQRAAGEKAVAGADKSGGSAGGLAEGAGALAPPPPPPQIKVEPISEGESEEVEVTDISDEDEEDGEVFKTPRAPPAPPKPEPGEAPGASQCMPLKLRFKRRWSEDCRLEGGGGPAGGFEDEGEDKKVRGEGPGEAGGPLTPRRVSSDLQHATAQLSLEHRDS
In short: (§1)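 Each value of binding signal is a hexamer's read frequency for a factor divided by the same hexamer's frequency in the tag-only sample. Barcoded, bead-captured GST fusions of human transcription factors made in yeast were pooled with that sample and incubated with 200 nmole of a random double-stranded 16-mer DNA library in Tris/NaCl/DTT/glycerol buffer at room temperature for 30 min. Washing, 0.1% formaldehyde crosslinking, proximity ligation, PCR and Illumina NextSeq500 sequencing followed.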

[2] = biological target: T2, ETV3L (Homo sapiens, UniProt Q6ZN32 1-361)
T2 sequence: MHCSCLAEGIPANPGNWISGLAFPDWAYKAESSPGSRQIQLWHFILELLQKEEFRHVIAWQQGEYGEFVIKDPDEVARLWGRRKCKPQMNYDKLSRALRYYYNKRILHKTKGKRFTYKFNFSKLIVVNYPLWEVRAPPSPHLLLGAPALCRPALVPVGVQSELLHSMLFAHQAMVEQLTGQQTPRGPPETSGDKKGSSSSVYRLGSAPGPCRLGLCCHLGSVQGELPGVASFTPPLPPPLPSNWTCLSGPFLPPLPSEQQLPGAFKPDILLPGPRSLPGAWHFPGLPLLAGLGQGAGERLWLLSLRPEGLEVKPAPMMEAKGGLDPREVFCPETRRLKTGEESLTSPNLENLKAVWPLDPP
In short: as §1

[3] = biological target: T3, ETS2 (Homo sapiens, UniProt P15036 1-469)
T3 sequence: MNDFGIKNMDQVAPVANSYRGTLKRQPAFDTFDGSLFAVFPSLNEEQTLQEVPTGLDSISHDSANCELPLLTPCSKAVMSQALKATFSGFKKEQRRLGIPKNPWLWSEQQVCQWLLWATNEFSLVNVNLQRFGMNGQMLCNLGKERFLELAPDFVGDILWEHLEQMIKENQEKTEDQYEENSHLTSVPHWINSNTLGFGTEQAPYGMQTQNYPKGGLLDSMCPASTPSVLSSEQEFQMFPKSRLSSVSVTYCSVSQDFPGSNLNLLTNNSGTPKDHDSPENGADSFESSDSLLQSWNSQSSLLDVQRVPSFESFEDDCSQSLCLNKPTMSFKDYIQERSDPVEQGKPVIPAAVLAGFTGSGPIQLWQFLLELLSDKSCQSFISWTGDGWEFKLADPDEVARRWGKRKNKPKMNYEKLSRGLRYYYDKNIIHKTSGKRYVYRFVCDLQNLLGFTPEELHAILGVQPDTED
In short: as §1

[4] = biological target: T4, SPDEF (Homo sapiens, UniProt O95238 1-335)
T4 sequence: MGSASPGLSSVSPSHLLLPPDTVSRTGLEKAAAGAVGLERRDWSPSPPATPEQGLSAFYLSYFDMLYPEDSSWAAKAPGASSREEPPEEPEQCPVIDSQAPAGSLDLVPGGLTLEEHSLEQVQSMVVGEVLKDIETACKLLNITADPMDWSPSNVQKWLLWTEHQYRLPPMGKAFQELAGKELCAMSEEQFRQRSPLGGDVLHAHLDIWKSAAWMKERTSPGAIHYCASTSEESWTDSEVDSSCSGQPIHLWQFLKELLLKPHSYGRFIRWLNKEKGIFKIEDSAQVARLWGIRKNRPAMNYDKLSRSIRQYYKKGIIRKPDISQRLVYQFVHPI
In short: as §1

[5] = biological target: T5, ETV7 (Homo sapiens, UniProt Q9Y603 1-341)
T5 sequence: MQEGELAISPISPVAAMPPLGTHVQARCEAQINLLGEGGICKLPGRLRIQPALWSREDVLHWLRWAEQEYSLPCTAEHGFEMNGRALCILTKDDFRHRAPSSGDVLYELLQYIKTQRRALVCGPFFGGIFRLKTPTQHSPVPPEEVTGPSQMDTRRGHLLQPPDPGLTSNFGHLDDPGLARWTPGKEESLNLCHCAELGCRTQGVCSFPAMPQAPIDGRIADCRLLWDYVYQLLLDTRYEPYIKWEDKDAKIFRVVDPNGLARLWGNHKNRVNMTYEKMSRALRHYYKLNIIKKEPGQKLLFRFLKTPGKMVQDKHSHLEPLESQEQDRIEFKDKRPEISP
In short: as §1

[6] = biological target: T6, ELF5 (Homo sapiens, UniProt Q9UKW6-2 1-255)
T6 sequence: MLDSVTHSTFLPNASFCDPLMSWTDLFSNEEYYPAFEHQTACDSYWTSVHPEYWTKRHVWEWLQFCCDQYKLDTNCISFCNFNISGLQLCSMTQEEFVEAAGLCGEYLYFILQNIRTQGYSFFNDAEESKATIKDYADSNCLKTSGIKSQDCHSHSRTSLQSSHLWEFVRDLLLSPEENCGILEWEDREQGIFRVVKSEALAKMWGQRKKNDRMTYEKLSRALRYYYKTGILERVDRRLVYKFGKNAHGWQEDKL
In short: as §1

[7] = biological target: T7, ETV3 (Homo sapiens, UniProt P41162-2 1-143)
T7 sequence: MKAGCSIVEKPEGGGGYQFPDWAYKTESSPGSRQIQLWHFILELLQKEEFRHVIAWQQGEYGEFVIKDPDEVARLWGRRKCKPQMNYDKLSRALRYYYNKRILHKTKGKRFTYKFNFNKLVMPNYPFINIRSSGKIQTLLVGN
In short: as §1

[8] = biological target: ETV6 (Homo sapiens, UniProt P41212 1-452)
Sequence of ETV6 (P41212 whole entry): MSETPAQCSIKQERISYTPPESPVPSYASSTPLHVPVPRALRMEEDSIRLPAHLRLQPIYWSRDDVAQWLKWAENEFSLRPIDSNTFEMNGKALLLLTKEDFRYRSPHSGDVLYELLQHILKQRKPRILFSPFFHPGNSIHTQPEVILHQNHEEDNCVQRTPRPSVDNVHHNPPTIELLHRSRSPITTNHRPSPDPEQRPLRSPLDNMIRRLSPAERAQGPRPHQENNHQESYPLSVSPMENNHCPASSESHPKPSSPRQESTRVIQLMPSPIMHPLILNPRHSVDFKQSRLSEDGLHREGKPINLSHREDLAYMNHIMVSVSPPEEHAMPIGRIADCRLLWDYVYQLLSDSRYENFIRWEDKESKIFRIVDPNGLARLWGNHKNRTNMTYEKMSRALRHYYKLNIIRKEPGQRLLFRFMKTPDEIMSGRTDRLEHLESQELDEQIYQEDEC
In short: as §1

Row | Sequence | binding signal [1] | binding signal [2] | binding signal [3] | binding signal [4] | binding signal [5] | binding signal [6] | binding signal [7] | binding signal [8]
1 | TTAGCG | 1.05 fold enrichment (6-mer frequency, TF over GST control) | 1.06 fold enrichment (6-mer frequency, TF over GST control) | 1.06 fold enrichment (6-mer frequency, TF over GST control) | 1.04 fold enrichment (6-mer frequency, TF over GST control) | 1.11 fold enrichment (6-mer frequency, TF over GST control) | 1.02 fold enrichment (6-mer frequency, TF over GST control) | 1.03 fold enrichment (6-mer frequency, TF over GST control) | 1.04 fold enrichment (6-mer frequency, TF over GST control)
2 | CGTACA | 1.21 fold enrichment (6-mer frequency, TF over GST control) | 1.17 fold enrichment (6-mer frequency, TF over GST control) | 1.18 fold enrichment (6-mer frequency, TF over GST control) | 1.2 fold enrichment (6-mer frequency, TF over GST control) | 1.25 fold enrichment (6-mer frequency, TF over GST control) | 1.17 fold enrichment (6-mer frequency, TF over GST control) | 1.14 fold enrichment (6-mer frequency, TF over GST control) | 1.2 fold enrichment (6-mer frequency, TF over GST control)
3 | TGGTCC | 1.19 fold enrichment (6-mer frequency, TF over GST control) | 1.1 fold enrichment (6-mer frequency, TF over GST control) | 1.23 fold enrichment (6-mer frequency, TF over GST control) | 1.26 fold enrichment (6-mer frequency, TF over GST control) | 1.18 fold enrichment (6-mer frequency, TF over GST control) | 1.19 fold enrichment (6-mer frequency, TF over GST control) | 1.28 fold enrichment (6-mer frequency, TF over GST control) | 1.18 fold enrichment (6-mer frequency, TF over GST control)
4 | ATAGTT | 1.23 fold enrichment (6-mer frequency, TF over GST control) | 1.27 fold enrichment (6-mer frequency, TF over GST control) | 1.18 fold enrichment (6-mer frequency, TF over GST control) | 1.12 fold enrichment (6-mer frequency, TF over GST control) | 1.19 fold enrichment (6-mer frequency, TF over GST control) | 1.12 fold enrichment (6-mer frequency, TF over GST control) | 1.31 fold enrichment (6-mer frequency, TF over GST control) | 1.21 fold enrichment (6-mer frequency, TF over GST control)
5 | GGTATA | 1.18 fold enrichment (6-mer frequency, TF over GST control) | 1.12 fold enrichment (6-mer frequency, TF over GST control) | 1.08 fold enrichment (6-mer frequency, TF over GST control) | 1.12 fold enrichment (6-mer frequency, TF over GST control) | 1.13 fold enrichment (6-mer frequency, TF over GST control) | 1.09 fold enrichment (6-mer frequency, TF over GST control) | 1.11 fold enrichment (6-mer frequency, TF over GST control) | 1.03 fold enrichment (6-mer frequency, TF over GST control)
6 | CTTACT | 1.32 fold enrichment (6-mer frequency, TF over GST control) | 1.22 fold enrichment (6-mer frequency, TF over GST control) | 1.26 fold enrichment (6-mer frequency, TF over GST control) | 1.21 fold enrichment (6-mer frequency, TF over GST control) | 1.18 fold enrichment (6-mer frequency, TF over GST control) | 1.3 fold enrichment (6-mer frequency, TF over GST control) | 1.27 fold enrichment (6-mer frequency, TF over GST control) | 1.3 fold enrichment (6-mer frequency, TF over GST control)
7 | CTATTA | 1.08 fold enrichment (6-mer frequency, TF over GST control) | 1.11 fold enrichment (6-mer frequency, TF over GST control) | 1.14 fold enrichment (6-mer frequency, TF over GST control) | 1.07 fold enrichment (6-mer frequency, TF over GST control) | 1.07 fold enrichment (6-mer frequency, TF over GST control) | 1.1 fold enrichment (6-mer frequency, TF over GST control) | 1.05 fold enrichment (6-mer frequency, TF over GST control) | 1.14 fold enrichment (6-mer frequency, TF over GST control)
8 | TTATTC | 1.45 fold enrichment (6-mer frequency, TF over GST control) | 1.47 fold enrichment (6-mer frequency, TF over GST control) | 1.37 fold enrichment (6-mer frequency, TF over GST control) | 1.41 fold enrichment (6-mer frequency, TF over GST control) | 1.43 fold enrichment (6-mer frequency, TF over GST control) | 1.34 fold enrichment (6-mer frequency, TF over GST control) | 1.29 fold enrichment (6-mer frequency, TF over GST control) | 1.32 fold enrichment (6-mer frequency, TF over GST control)
9 | TGCCTT | 1.24 fold enrichment (6-mer frequency, TF over GST control) | 1.52 fold enrichment (6-mer frequency, TF over GST control) | 1.38 fold enrichment (6-mer frequency, TF over GST control) | 1.32 fold enrichment (6-mer frequency, TF over GST control) | 1.28 fold enrichment (6-mer frequency, TF over GST control) | 1.39 fold enrichment (6-mer frequency, TF over GST control) | 1.31 fold enrichment (6-mer frequency, TF over GST control) | 1.23 fold enrichment (6-mer frequency, TF over GST control)
10 | TCCACT | 1.42 fold enrichment (6-mer frequency, TF over GST control) | 1.49 fold enrichment (6-mer frequency, TF over GST control) | 1.45 fold enrichment (6-mer frequency, TF over GST control) | 1.37 fold enrichment (6-mer frequency, TF over GST control) | 1.4 fold enrichment (6-mer frequency, TF over GST control) | 1.42 fold enrichment (6-mer frequency, TF over GST control) | 1.41 fold enrichment (6-mer frequency, TF over GST control) | 1.39 fold enrichment (6-mer frequency, TF over GST control)
11 | CAACAC | 1.16 fold enrichment (6-mer frequency, TF over GST control) | 1.13 fold enrichment (6-mer frequency, TF over GST control) | 1.13 fold enrichment (6-mer frequency, TF over GST control) | 1.13 fold enrichment (6-mer frequency, TF over GST control) | 1.13 fold enrichment (6-mer frequency, TF over GST control) | 1.1 fold enrichment (6-mer frequency, TF over GST control) | 1.15 fold enrichment (6-mer frequency, TF over GST control) | 1.11 fold enrichment (6-mer frequency, TF over GST control)
12 | CGGTTC | 1.21 fold enrichment (6-mer frequency, TF over GST control) | 1.17 fold enrichment (6-mer frequency, TF over GST control) | 1.21 fold enrichment (6-mer frequency, TF over GST control) | 1.63 fold enrichment (6-mer frequency, TF over GST control) | 1.17 fold enrichment (6-mer frequency, TF over GST control) | 1.33 fold enrichment (6-mer frequency, TF over GST control) | 1.3 fold enrichment (6-mer frequency, TF over GST control) | 1.4 fold enrichment (6-mer frequency, TF over GST control)
13 | CACTGT | 1.16 fold enrichment (6-mer frequency, TF over GST control) | 1.09 fold enrichment (6-mer frequency, TF over GST control) | 1.13 fold enrichment (6-mer frequency, TF over GST control) | 1.11 fold enrichment (6-mer frequency, TF over GST control) | 1.13 fold enrichment (6-mer frequency, TF over GST control) | 1.12 fold enrichment (6-mer frequency, TF over GST control) | 1.12 fold enrichment (6-mer frequency, TF over GST control) | 1.05 fold enrichment (6-mer frequency, TF over GST control)
14 | AAGCGG | 1.08 fold enrichment (6-mer frequency, TF over GST control) | 1.17 fold enrichment (6-mer frequency, TF over GST control) | 1.13 fold enrichment (6-mer frequency, TF over GST control) | 1.08 fold enrichment (6-mer frequency, TF over GST control) | 1.16 fold enrichment (6-mer frequency, TF over GST control) | 1.13 fold enrichment (6-mer frequency, TF over GST control) | 1.15 fold enrichment (6-mer frequency, TF over GST control) | 1.23 fold enrichment (6-mer frequency, TF over GST control)
15 | CGATAC | 1.2 fold enrichment (6-mer frequency, TF over GST control) | 1.18 fold enrichment (6-mer frequency, TF over GST control) | 1.19 fold enrichment (6-mer frequency, TF over GST control) | 1.29 fold enrichment (6-mer frequency, TF over GST control) | 1.02 fold enrichment (6-mer frequency, TF over GST control) | 1.1 fold enrichment (6-mer frequency, TF over GST control) | 1.15 fold enrichment (6-mer frequency, TF over GST control) | 1.09 fold enrichment (6-mer frequency, TF over GST control)
